About 83,000 compounds went through this panel and 20% of them were active in at least one assay; those are over-represented in the sample as a whole.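 Results are percent growth after 48 hours of single-concentration exposure. 100 means growth as in untreated cells, lower positive values show inhibition; negative values down to -100 show cell death.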 Unmarked numbers belong to inactive results. Active and inactive are the calls of the source. Rule for the calls: active = growth percent below 10; inactive = the rest.

The record followed here is PubChem BioAssay (NCI).

The assay concerns TK-10 renal. The assay is described as follows: NCI-60 one-dose screen, 48 h (100 = growth as untreated, 0 = no growth, -100 = all killed). The settings on record: 10 µM unless noted.
Consider `COC1=CC(c2ccc[nH]2)=N/C1=C\c1[nH]c(C)c(C(=O)CCCCC(=O)NC(C)(C)C)c1C`, for which the growth was -18.2% (active).

Take `COc1ccc(NC(=O)/C=C(C)/C=C/C=C(C)/C=C/C2=C(C)CCCC2(C)C)cc1`: the growth is 61.6%.

In the case of `CCCCCCCCc1ccc(OCCOCC[N+](C)(C)CC)cc1` (tested in a mixture with another compound), the growth is 96.1%.

With `COc1cc2c(cc1OC)C(Cc1cc(OC)c(OC)cc1[N+](=O)[O-])=NCC2`, the growth was 73.4%.

For the compound `O=C1CCNC1`, the growth was 100%.

For `COc1ccc(-c2nnc(SCC(=O)Nc3ccc(C(=O)/C=C/c4cc(OC)c(OC)c(OC)c4)cc3)n2-c2ccccc2)cc1OC`, the growth was -42.5% [100 µM] (active).

In the case of `O=S(=O)(O)c1ccc2c(c1)Sc1cc(S(=O)(=O)O)ccc1O2`, the growth is 107%.

In the case of `Cc1ccc(S(=O)(=O)Nc2cccc(Cn3c(=O)[nH]c4ccc(Oc5ncccn5)cc4c3=O)c2)cc1`, the growth was 105%.

As for `CCCCCCCCCCC(C[N+](C)(C)C/C=C/c1ccccc1)C(O)c1ccccc1` (centres undefined), the growth was -2.74% (active).

Turning to `COc1ccc(/C=C2\CCCC3=C2N=C2SC=NN2C3c2ccc(OC)c(OC)c2)cc1OC` (centres undefined), the growth is 60.9%.

For the compound `COc1cc(CCNc2cnc3cc(N)cc(N)c3n2)cc(OC)c1`, the growth is 116%.

With `O=C(CCl)c1ccc2c(c1)CCCC2`, the growth is 86.7%.

For the compound `Cc1ccc(C(=O)Nc2ccc(CN3CCN(C)CC3)c(C(F)(F)F)c2)cc1C#Cc1cnc(N)c2ccc(F)cc12`, the growth is -84.5% (active).

As for `Cc1ccc(C(=O)Nc2ccc(CN3CCN(C)CC3)c(C(F)(F)F)c2)cc1C#Cc1cncc2ncccc12`, the growth is -98.8% (active).

`O=C(Nc1ccc(-n2cc(-c3ccncc3)c(-c3ccc(Cl)c(O)c3)n2)cc1)c1cc(C(F)(F)F)cc(C(F)(F)F)c1`: the growth was 65.4%.

`COc1ccc(C(=O)CN2C(=O)NC(c3ccccc3)(c3ccccc3)C2=O)cc1`: the growth was 117%.

Consider `CCCCCCCCC(=O)Nc1ccc(O)cc1`, for which the growth was 87.1%.

As to `COc1ccc(-c2nc(SCC(C)C)nc(Nc3ccccc3)c2C#N)cc1`, the growth is 46.9%.

Turning to `N#Cc1ccc(NC2c3ccccc3CC2O)cc1` (centres undefined), the growth was 119%.

With `N#CCCCCCCCCCCC#N`, the growth is 92.4%.

Consider `CCOC(=O)c1ccc2n1CCCc1cnc(NC(C)=O)nc1-2`, for which the growth is 107%.

With `O=C(/C(Br)=C/c1ccccc1)c1ccccc1`, the growth is 3.38% (active).

Consider `COc1ccc2c(N)ncc(C#Cc3cc(C(=O)Nc4ccc(CN5CCN(C)CC5)c(C(F)(F)F)c4)cnc3C)c2c1`, for which the growth is -60.2% (active).

For `CCCCCCCCCCCC(=O)OC(C)C(=O)Nc1ccccc1` (centres undefined), the growth is 94.9%.
